Source: paper PMC5540273 (PLoS ONE, 2017)

Tested on: T1, BRK
T1 construct: gene PTK6
Details: concentration: 1 μM, replicates: in singlicate; n = 1
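Further: KINOMEscan kinase panel screen.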

Point of comparison: c1ccc(-c2ccc3c(-c4ccnc(Nc5ccc6c(c5)OCCO6)n4)cnn3n2)cc1 [GW818941], “%Inh” value 9%. Against it:
- N#Cc1ccc(Oc2ccc(Nc3ncnc4cc[nH]c34)cc2Cl)cc1 — higher, 11%
- Cc1cc(N2CCC(NS(=O)(=O)c3ccc(F)cc3)CC2)nc(Nc2cccc(C#N)c2)n1.O=C(O)C(F)(F)F [GSK1653537] — higher, 21%
- O=C(NCCCN1CCCC1=O)c1cnc(NCc2cc(Cl)ccc2Cl)nc1NC1CCNCC1 — lower, 0%
- CNc1nccc(-c2c(-c3ccc(F)cc3)ncn2CCCN2CCOCC2)n1 [SB-222516] — lower, 0%
- C[C@@H]1CCN(C(=O)CO)C[C@@H]1N(C)c1ncnc2[nH]ccc12 — lower, 0%
- Cn1ccc2ncnc(Oc3ccc(NC(=O)Nc4cccnc4)c(Cl)c3)c21 — lower, 0%
- O=C(c1ccc(-c2cc(-c3c[nH]nc3-c3ccccn3)ccn2)cc1)N1CCCC1 [GW792479] — lower, 0%
- O=C(Nc1n[nH]c2nc(-c3ccco3)c(Br)cc12)c1ccc(CN2CCCC2)cc1.O=C(O)[C@H](O)[C@@H](O)C(=O)O [SB-742352] — lower, 0%
- Nc1n[nH]c2nnc(-c3ccccc3)cc12 [SB-517389] — higher, 20%
- Oc1ccc2ncnc(Nc3ccc(OCc4ccccc4)cc3)c2c1 [GI262866] — lower, 4%
- O=C(CCO)NCCn1ccc2ncnc(Nc3ccc(Oc4cccc(C(F)(F)F)c4)c(Cl)c3)c21 — higher, 13%
- Nc1nc(-c2cccnc2)c(-c2ccnc3ccccc23)s1 [GW684083] — the same, 9%
- COc1ccc(Nc2nccc(N3CCC(NC(=O)c4cccc(NC(C)=O)c4)C3)n2)cc1 (stereo not drawn) [GSK1379732] — lower, 0%
- CC(=O)Nc1n[nH]c2ncc(-c3ccccc3)cc12 [SB-548492] — lower, 0%
- COc1ccc(Nc2nccc(N3CCC(NC(=O)Nc4ccc5c(c4)OCO5)C3)n2)cc1 (stereo not drawn) [GSK1379745] — higher, 10%
- CCCc1ccc(S(=O)(=O)NC2CCN(c3ccnc(Nc4ccc(OC)cc4)n3)C2)cc1 (stereo not drawn) [GSK1379737] — lower, 6%
- Nc1nccc2scc(-c3ccc4c(c3)CCN4C(=O)Cc3cc(F)ccc3F)c12 [GSK2587663] — higher, 32%
- CS(=O)(=O)CCNCc1nc(-c2ccc3ncnc(Nc4ccc(OCc5cccc(F)c5)c(Cl)c4)c3c2)cs1.Cl [GW583340] — lower, 0%
- COc1ccc(NC(=O)Nc2ccc(C)c(-c3ccc(C(=O)Nc4ccncc4)cc3)c2)cc1 [GSK1398475] — higher, 32%
- FC(F)(F)c1cc(Nc2nccc(-c3c(-c4ccc(Cl)cc4)nn4ncccc34)n2)ccc1Cl [GW829351] — lower, 0%
- Cl.Cl.c1ccc(-c2cc3ccncc3cc2OC2CCNCC2)cc1 [GSK1122999] — lower, 8%
- Nc1nc(-c2ccc3c(N)n[nH]c3c2)cc(N2CCCCC2)n1 [GSK2228768] — lower, 0%
- COc1cc2c(Nc3cccc(NC(=O)c4ccccc4)c3)ncnc2cc1OCCCN1CCOCC1 [GSK223810] — higher, 18%
- Clc1cccc(-c2nc(Nc3ccncc3)c3ccccc3n2)c1 [GW873004] — higher, 24%
- CSc1ccc(NC2=C(c3ccccc3Cl)C(=O)NC2=O)cc1 [SB-342411] — higher, 14%
- O=C(Nc1ccccc1F)NC1CCN(c2ccnc(Nc3ccc(F)cc3)n2)C1 (stereo not drawn) [GSK1379722] — lower, 5%
- Cc1ccc(NC(=O)c2cccc(C#N)c2)cc1-c1ccc(C(=O)Nc2ccncc2)cc1 [GSK1398463] — higher, 14%
- Nc1nc(-c2ccc3c(N)n[nH]c3c2)cc(N2CCC[C@@H](C(=O)Nc3ccccc3)C2)n1.O=C(O)C(F)(F)F.O=C(O)C(F)(F)F [GSK2288359] — lower, 5%
- CCc1nc(-c2cccc(C)c2)c(-c2ccnc(NC(=O)c3ccccc3)c2)s1 — lower, 0%
- Cl.Fc1ccccc1COc1ccc(Nc2ncnc3ccc(-c4nnc(C(F)(F)F)o4)cc23)cc1Cl [GW424170] — lower, 6%
- Clc1cc(Nc2ncnc3cc[nH]c23)ccc1OCc1ccccn1 — lower, 4%
- CC(C)N1CCC(n2cnc(-c3ccc(F)cc3)c2-c2ccnc(N)n2)CC1 [SB-223132] — lower, 5%
- COC(=O)c1cccc(NC(=O)NCCNc2ccnc(Nc3ccc(F)cc3)n2)c1 [GSK1379883] — higher, 24%
- Cc1ccc(C)c(NC(=O)NCCNc2ccnc(Nc3ccc(F)cc3)n2)c1 [GSK1379878] — lower, 1%
- CCC(CC)(CC)n1cnc2c(N)ncnc21 [SKF-97620] — lower, 0%
